Test results published in PubChem BioAssay (NCATS).
Records with an inconclusive call do not appear. More than one record can exist for a structure, and the calls need not agree. The source made the active and inactive calls. Calls follow the shape of the dose curve; as a rule, active = well fitted curve in the direction sought with a large enough effect; inconclusive = small, poorly fitted or top-dose-only effect, or another doubt; inactive = no such curve, though single readings can be large; an effect the other way counts as inactive or inconclusive.

How the values were obtained:
[1] = target: Thioredoxin reductase 1, cytoplasmic (Rattus norvegicus) (UniProt O89049); test: qHTS Assay for Inhibitors of Mammalian Selenoprotein Thioredoxin Reductase 1 (TrxR1) (AID 488773); conditions: Potency: inhibition;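 also: drop in NADPH fluorescence over an 8 min run after selenite addition; series mostly up to about 57 µM; nearly all actives have a fitted effect of over 40% in size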
Summary of the method: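 Inhibition is scored from the loss of NADPH fluorescence between first and last reads of an 8-min kinetic run. Selenite (400 uM) was the substrate, added after 15 min compound preincubation at room temperature.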

[2] = target: Flap endonuclease 1 (Homo sapiens) (UniProt P39748); test: qHTS Validation Assay for the Inhibitors of Human Flap endonuclease 1 (FEN1) (AID 488816)
Summary of the method: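 Steps: add FEN1 (10 nM reagent) or buffer only; pin compounds; hold 15 min at room temperature; start with substrate, 50 nM final; read at 0 and 15 min; correct, normalize and fit a four-parameter Hill curve.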

[3] = target: M-phase phosphoprotein 8 (Homo sapiens) (UniProt Q99549); test: qHTS Validation Assay for Inhibitors for MPP8 Chromodomain Interactions with Methylated Histone Tails (AID 488949); also: nearly all actives have a fitted effect of over 55% in size; also: potency is read from the fitted curve at half-maximal effect
Summary of the method: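 Chemiluminescent proximity assay: histidine-tag capture via nickel acceptor beads, biotin peptide via streptavidin donor beads. Protein and peptide each at 50 nM, pH 7.4, with 30 min incubations at room temperature for complex formation, compound exposure and bead binding.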

[4] = target: Chromobox protein homolog 1 (Homo sapiens) (UniProt P83916); test: qHTS Validation Assay for Inhibitors of HP1-beta Chromodomain Interactions with Methylated Histone Tails (AID 488953); also: nearly all actives have a fitted effect of over 50% in size; also: potency is read from the fitted curve at half-maximal effect
Summary of the method: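 Disruption of preformed HP1-beta:H3K9me3 peptide complexes (both 50 nM, PBS pH 7.4 with 0.01% Tween-20) is measured by AlphaScreen after 30 min compound exposure at room temperature, using streptavidin donor and nickel chelate acceptor beads at 10 ug/mL final.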

[5] = target: Methanococcus maripaludis chaperonin (MmCpn) (UniProt Q6LX38); test: High-Throughput Screening for Modulators of Cytosolic Chaperonin Activity: MmCpn Primary Screen (AID 488978)
Summary of the method: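 HTRF readout (320 nm excitation, 590/665 nm emission) of ADP generated by 50 nM MmCpn hydrolysing 30 uM ATP during 10 min at 37C; compound preincubated 5 min RT.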

[6] = target: Transient receptor potential cation channel subfamily V member 1 (Homo sapiens) (UniProt Q8NER1); test: HTS Assay for Compounds that Act as Enhancers of the Vanilloid Receptor 1 (AID 488979)
Summary of the method: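 TRPV1-expressing cells loaded with Fluo-8 calcium dye; compounds added and calcium influx read kinetically for 3 min (agonist phase), then capsaicin at EC20 added and read 2 min more for enhancement. Fluorescence ex 480/em 520 nm.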

[7] = target: Thyrotropin receptor (Homo sapiens) (UniProt P16473); test: qHTS Assay for Antagonists of the Thyroid Stimulating Hormone Receptor (AID 488980); also: series mostly up to about 58 µM
Summary of the method: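 Inhibition of TSH-stimulated cAMP accumulation was quantified by homogeneous time-resolved FRET in TSHR-transfected HEK293 cells. Agonist: TSH, 4 nM final (EC80).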

[8] = target: D(1A) dopamine receptor (Homo sapiens) (UniProt P21728); test: HTS Assay for Allosteric Agonists of the Human D1 Dopamine Receptor: Primary Screen for Agonists (AID 488981)
Summary of the method: (§1)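 Tetracycline-induced HEK293 T-REx cells force-coupled to calcium signalling were incubated overnight at 30 C and dye-loaded at room temperature. Calcium flux over 180 s after compound addition flagged agonists; a further 180 s read after EC20 dopamine flagged potentiators.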

[9] = target: D(1A) dopamine receptor (Homo sapiens) (UniProt P21728); test: HTS Assay for Allosteric Agonists of the Human D1 Dopamine Receptor: Primary Screen for Potentiators (AID 488982); also: potency is read from the fitted curve at half-maximal effect
Summary of the method: as §1

[10] = target: D(1A) dopamine receptor (Homo sapiens) (UniProt P21728); test: HTS Assay for Allosteric Agonists of the Human D1 Dopamine Receptor: Primary Screen for Antagonists (AID 488983);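 also: calcium flux response to an EC80 dopamine challenge measured with no-wash dye; nearly all actives have a fitted effect of over 65% in size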; also: potency is read from the fitted curve at half-maximal effect
Summary of the method: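 Kinetic fluorescence at 1 cycle/sec tracked intracellular calcium in force-coupled, tetracycline-inducible HEK293 T-REx D1 cells. Loss of response to an EC80 dopamine dose, given 180 s after compound, marked antagonists.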

Measured: Potency

D(1A) dopamine receptor (Homo sapiens), sequence (P21728 whole entry, looked up): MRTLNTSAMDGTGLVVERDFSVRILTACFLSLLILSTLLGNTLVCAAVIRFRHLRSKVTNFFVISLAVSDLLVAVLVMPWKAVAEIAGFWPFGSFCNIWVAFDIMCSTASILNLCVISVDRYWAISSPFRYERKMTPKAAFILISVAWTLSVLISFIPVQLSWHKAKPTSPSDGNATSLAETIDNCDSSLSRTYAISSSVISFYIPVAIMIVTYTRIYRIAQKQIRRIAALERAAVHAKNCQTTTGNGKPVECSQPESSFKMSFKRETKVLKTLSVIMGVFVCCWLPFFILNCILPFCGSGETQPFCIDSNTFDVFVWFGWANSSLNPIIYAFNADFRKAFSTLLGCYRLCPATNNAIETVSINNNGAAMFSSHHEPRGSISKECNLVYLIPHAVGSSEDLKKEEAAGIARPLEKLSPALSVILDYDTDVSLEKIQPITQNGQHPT
Transient receptor potential cation channel subfamily V member 1 (Homo sapiens), sequence (Q8NER1 whole entry, looked up): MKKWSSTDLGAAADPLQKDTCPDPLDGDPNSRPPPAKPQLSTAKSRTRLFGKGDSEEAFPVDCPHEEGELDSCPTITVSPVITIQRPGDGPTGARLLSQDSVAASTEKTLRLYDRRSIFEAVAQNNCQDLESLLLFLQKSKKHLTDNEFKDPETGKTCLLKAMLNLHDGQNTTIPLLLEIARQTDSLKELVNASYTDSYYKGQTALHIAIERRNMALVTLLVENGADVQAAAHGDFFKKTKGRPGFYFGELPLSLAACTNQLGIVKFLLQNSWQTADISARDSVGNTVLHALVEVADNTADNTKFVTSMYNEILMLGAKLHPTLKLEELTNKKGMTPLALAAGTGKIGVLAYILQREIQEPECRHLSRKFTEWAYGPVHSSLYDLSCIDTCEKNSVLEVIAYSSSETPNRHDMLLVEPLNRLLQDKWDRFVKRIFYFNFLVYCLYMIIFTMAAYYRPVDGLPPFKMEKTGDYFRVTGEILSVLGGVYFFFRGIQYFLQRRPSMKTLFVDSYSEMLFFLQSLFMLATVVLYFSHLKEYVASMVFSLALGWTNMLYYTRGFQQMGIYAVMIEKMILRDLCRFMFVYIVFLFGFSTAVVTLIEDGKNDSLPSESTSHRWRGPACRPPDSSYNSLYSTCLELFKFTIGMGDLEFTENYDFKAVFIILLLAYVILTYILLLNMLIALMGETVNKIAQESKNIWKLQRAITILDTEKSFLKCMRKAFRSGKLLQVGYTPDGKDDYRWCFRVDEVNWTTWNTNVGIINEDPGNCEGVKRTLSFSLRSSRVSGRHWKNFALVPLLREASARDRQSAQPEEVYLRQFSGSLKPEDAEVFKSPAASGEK
Methanococcus maripaludis chaperonin (MmCpn), sequence (Q6LX38 1-543): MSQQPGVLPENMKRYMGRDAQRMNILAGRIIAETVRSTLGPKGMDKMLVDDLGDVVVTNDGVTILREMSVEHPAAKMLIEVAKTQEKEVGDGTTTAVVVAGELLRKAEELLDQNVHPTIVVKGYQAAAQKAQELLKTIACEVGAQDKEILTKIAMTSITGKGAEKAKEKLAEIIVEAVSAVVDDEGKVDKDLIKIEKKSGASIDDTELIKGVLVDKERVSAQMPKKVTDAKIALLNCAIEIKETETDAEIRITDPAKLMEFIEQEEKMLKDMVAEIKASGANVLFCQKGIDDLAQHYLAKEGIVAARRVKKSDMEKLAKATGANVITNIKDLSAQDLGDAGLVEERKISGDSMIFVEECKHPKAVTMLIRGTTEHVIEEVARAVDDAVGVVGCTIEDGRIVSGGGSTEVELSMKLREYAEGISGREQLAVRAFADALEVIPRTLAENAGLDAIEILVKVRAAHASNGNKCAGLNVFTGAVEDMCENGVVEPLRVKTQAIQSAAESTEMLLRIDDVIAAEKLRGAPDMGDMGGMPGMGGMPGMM
Thyrotropin receptor (Homo sapiens), sequence (P16473 whole entry, looked up): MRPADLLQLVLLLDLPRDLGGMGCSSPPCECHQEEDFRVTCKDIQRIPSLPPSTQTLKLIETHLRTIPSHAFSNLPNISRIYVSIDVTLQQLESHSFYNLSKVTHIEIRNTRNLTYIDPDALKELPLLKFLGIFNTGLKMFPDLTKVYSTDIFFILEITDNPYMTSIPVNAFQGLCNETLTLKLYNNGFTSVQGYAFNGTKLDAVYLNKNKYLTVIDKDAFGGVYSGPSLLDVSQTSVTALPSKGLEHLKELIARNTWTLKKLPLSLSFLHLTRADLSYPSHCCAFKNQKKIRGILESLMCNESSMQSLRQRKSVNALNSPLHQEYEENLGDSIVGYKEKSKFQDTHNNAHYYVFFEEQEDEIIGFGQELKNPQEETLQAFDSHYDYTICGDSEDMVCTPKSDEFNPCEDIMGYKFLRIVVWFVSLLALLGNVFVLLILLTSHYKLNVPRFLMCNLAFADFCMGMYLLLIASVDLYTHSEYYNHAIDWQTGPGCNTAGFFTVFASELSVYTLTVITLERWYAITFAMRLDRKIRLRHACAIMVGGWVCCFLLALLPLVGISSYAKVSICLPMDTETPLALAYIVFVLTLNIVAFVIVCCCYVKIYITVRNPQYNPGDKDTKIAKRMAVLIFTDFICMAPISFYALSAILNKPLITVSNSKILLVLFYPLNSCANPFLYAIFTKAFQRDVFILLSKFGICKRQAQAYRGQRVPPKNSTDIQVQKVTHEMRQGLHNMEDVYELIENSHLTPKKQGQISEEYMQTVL
Thioredoxin reductase 1, cytoplasmic (Rattus norvegicus), sequence (O89049 whole entry, looked up): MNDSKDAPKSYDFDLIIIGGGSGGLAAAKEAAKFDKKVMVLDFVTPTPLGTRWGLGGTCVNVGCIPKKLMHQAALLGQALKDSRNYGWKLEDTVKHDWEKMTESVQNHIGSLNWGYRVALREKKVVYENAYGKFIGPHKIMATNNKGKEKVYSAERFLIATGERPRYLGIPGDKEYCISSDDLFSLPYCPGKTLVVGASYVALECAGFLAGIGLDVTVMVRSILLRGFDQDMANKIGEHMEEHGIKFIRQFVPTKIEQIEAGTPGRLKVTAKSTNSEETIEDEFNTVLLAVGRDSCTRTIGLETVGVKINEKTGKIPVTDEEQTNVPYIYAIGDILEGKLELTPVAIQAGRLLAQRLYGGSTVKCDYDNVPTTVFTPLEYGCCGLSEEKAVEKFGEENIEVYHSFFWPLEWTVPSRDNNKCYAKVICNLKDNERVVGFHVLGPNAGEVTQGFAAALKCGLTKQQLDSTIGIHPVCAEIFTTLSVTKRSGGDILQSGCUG
M-phase phosphoprotein 8 (Homo sapiens), sequence (Q99549 whole entry, looked up): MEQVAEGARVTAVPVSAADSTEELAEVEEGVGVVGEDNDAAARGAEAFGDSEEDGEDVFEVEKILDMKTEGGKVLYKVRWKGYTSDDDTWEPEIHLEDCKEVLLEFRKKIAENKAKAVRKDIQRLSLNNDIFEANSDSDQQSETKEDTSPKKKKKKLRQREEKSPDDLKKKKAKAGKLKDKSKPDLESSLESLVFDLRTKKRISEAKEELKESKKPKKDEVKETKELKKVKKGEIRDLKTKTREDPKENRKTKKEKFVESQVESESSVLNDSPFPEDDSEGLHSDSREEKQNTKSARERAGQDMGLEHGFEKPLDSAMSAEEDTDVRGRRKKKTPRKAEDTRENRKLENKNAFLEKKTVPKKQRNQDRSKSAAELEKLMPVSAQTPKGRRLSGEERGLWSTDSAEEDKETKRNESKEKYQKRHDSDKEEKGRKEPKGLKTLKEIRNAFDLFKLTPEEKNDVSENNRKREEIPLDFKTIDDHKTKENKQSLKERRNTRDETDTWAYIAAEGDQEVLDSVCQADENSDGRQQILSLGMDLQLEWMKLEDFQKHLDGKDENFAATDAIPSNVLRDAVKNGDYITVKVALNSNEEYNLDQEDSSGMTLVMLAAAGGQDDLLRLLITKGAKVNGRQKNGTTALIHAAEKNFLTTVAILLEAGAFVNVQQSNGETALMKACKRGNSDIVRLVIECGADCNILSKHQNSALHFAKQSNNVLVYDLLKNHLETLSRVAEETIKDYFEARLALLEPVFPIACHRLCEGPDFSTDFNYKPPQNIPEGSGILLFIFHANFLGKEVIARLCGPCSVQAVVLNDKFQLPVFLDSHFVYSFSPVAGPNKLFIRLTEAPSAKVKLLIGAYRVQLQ
Chromobox protein homolog 1 (Homo sapiens), sequence (P83916 whole entry, looked up): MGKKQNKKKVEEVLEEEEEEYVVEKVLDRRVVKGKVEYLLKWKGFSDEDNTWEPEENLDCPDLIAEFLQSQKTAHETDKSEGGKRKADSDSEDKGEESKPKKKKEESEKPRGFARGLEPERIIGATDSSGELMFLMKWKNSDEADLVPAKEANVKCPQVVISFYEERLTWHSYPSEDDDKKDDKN
Flap endonuclease 1 (Homo sapiens), sequence (P39748 whole entry, looked up): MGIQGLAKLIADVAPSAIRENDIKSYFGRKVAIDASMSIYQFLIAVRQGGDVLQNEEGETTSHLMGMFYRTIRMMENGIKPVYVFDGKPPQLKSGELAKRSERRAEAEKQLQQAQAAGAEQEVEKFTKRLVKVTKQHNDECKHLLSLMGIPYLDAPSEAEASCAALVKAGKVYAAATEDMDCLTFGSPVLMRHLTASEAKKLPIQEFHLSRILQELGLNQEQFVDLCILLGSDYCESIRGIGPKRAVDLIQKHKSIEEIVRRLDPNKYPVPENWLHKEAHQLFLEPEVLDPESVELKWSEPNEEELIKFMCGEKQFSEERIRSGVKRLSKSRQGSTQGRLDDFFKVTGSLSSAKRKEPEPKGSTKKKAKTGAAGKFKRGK

NC(N)=NC(=O)Cc1c(Cl)cccc1Cl
inactive: [1] | [2] | [3] | [4] | [5] | [6] | [7] | [8] | [9]

O=C(CCNNC(=O)c1ccncc1)NCc1ccccc1
inactive: [1] | [2] | [3] | [4] | [5] | [6] | [7] | [8] | [9] | [10]

Cc1nc2sccn2c(=O)c1CCN1CCC(=C(c2ccc(F)cc2)c2ccc(F)cc2)CC1
inactive: [1] | [2] | [5] | [6] | [7] | [8] | [9]
active: [4] 44.7 µM
28.2 µM (active) and inactive: [3]

COc1ccc(CN(CCN(C)C)c2ccccn2)cc1
inactive: [1] | [2] | [3] | [4] | [5] | [6] | [8] | [9] | [10]

CN(C)C(=O)Oc1cccc([N+](C)(C)C)c1
inactive: [1] | [2] | [3] | [4] | [5] | [6] | [7] | [8] | [9] | [10]

CSc1ccc(C(=O)c2[nH]c(=O)[nH]c2C)cc1
inactive: [1] | [2] | [3] | [4] | [5] | [6] | [7] | [8] | [10]
active: [9] 2.31 µM

CCCN(CCC)CCc1cccc2c1CC(=O)N2
inactive: [1] | [2] | [3] | [4] | [5] | [6] | [7] | [8] | [9] | [10]

CCN(CC)CCOCCOC(=O)C1(c2ccccc2)CCCC1
inactive: [1] | [2] | [3] | [4] | [5] | [6] | [7] | [8] | [9] | [10]

CNC1(C)C2CCC(C2)C1(C)C (configuration not stated)
inactive: [1] | [2] | [3] | [4] | [5] | [6] | [7] | [8] | [9] | [10]

CCN(Cc1ccncc1)C(=O)C(CO)c1ccccc1 (configuration not stated)
inactive: [1] | [2] | [3] | [4] | [5] | [7] | [8] | [9] | [10]

CC(=O)Nc1nnc(S(N)(=O)=O)s1
inactive: [1] | [2] | [3] | [4] | [5] | [6] | [7] | [8] | [9] | [10]

CN(C)CC/C=C1\c2ccccc2COc2ccccc21
inactive: [1] | [2] | [3] | [4] | [5] | [7] | [8] | [9]

Cc1nc2ccccn2c(=O)c1CCN1CCC(C(=O)c2ccc(F)cc2)CC1
active: [10] 4.47 µM
inactive: [1] | [2] | [3] | [4] | [5] | [6] | [8] | [9]

O=C(O)CN(CCOCCOCCN(CC(=O)O)CC(=O)O)CC(=O)O
inactive: [1] | [2] | [3] | [4] | [6] | [7] | [8] | [9] | [10]

CC(C)[N+](C)(CCOC(=O)C1c2ccccc2Oc2ccccc21)C(C)C
inactive: [1] | [2] | [3] | [4] | [7] | [8] | [9] | [10]

NC(=O)c1ncn([C@@H]2O[C@H](CO)[C@@H](O)[C@H]2O)c1O
inactive: [1] | [2] | [3] | [4] | [6] | [7] | [8] | [9] | [10]

COc1cc2c(cc1OC)-c1cc(=Nc3c(C)cc(C)cc3C)n(C)c(=O)n1CC2
39.8 µM (active) and inactive: [3]
active: [4] 35.5 µM
inactive: [1] | [2] | [7] | [8] | [9]

CN1CCN(C2=Nc3ccccc3Oc3ccc(Cl)cc32)CC1
inactive: [1] | [2] | [3] | [4] | [5] | [7] | [8] | [9]
active: [10] 0.398 µM

COCCc1ccc(OCC(O)CNC(C)C)cc1 (configuration not stated)
inactive: [1] | [2] | [3] | [4] | [7] | [8] | [9] | [10]

Nc1ncn([C@@H]2O[C@H](CO)[C@@H](O)[C@H]2O)c(=O)n1
inactive: [1] | [2] | [3] | [4] | [5] | [7] | [8] | [9] | [10]

CC(=O)OC(C)C[N+](C)(C)C (configuration not stated)
inactive: [1] | [2] | [3] | [4] | [6] | [7] | [8] | [9] | [10]

CN(C)CCN(Cc1cccs1)c1ccccn1
inactive: [1] | [2] | [3] | [4] | [5] | [7] | [8] | [9] | [10]

NS(=O)(=O)c1cc2c(cc1Cl)NC(C1CC3C=CC1C3)NS2(=O)=O (configuration not stated)
inactive: [1] | [2] | [3] | [4] | [6] | [8] | [10]
